Screens as filed in PubChem BioAssay.
Rows were chosen to be rich in hits. Some 6.5% of all compounds tested hit in one or more screens of this group.
Vaccinia Venus: vaccinia inhibition (Venus reporter) | Vaccinia virus Venus reporter expression, fluorescence | actives 0.46% (n = 330,000) | Potency, µM (doses to about 36.5 µM), most hits filed as inhibitors; calls by dose curve; tested in A549 cells; also: nearly all actives have a fitted effect of over 30% in size
Lassa entry inh: inhibitors of Lassa virus binding or cell entry; Lassa virus pseudotype entry inhibition, cell reporter; Potency, µM (highest dose often 37.9 µM), usual class: inhibitors; actives 1.2% (n = 300,000); calls by dose curve; tested in HEK293 cells; also: nearly all actives have a fitted effect of over 50% in size
MARV entry inh: Marburg virus entry inhibition. Marburg virus pseudotyped entry inhibition, cell reporter. Potency, µM (doses to about 37.8 µM), most hits filed as inhibitors. actives 1.8% (n = 300,000). AID 540276; calls by dose curve; tested in HEK293 cells
HCMV antiviral: inhibitors of human cytomegalovirus. HFF cells, HCMV-luciferase reporter, 72 h; stronger effect = lower value. activity change, negative = inhibition, % at 57.5 µM. actives 4.5% (n = 410,000); in the data active = activity change below about -60%; inconclusive = no clear call, values can overlap the other calls; inactive = above about -39%
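Human foreskin fibroblasts infected with luciferase-reporter HCMV at MOI 1 PFU/cell, compounds at two doses. Luciferase measured 72 h post infection; normalized to buffer-only basal and Salinomycin (10uM) controls.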
FMDV inh: antivirals against foot and mouth disease virus; FMDV antiviral cell-based qHTS; Potency, µM (series often up to 57.9 µM), hits mostly inhibitors; actives 1.2% (n = 410,000); AID 1159524; calls by dose curve; tested in HEK293T cells; also: read-out not given here; nearly all actives have a fitted effect of over 45% in size
VACV mCherry inh: inhibitors of vaccinia virus infection (mCherry reporter signal) | Vaccinia virus mCherry reporter infection, fluorescence | Potency, µM (highest dose often 36.5 µM), actives largely listed as inhibitors | actives 0.63% (n = 310,000) | AID 720579; calls by dose curve; tested in A549 cells; also: nearly all actives have a fitted effect of over 35% in size
Numbers stand for hits; ! = not active in a repeat.

How did CC(=O)N1CCc2cc(S(=O)(=O)Nc3cccc(C(F)(F)F)c3)ccc21 do in these assays?
Vaccinia Venus: inconclusive; Lassa entry inh: inconclusive; MARV entry inh: inconclusive; HCMV antiviral: inconclusive; FMDV inh: inactive; VACV mCherry inh: inconclusive

What do the screens show for `COC(=O)c1cc(=O)n(CCc2ccc(OC)c(OC)c2)c(=Nc2ccc(F)c(Cl)c2)s1`?
Vaccinia Venus: inactive; MARV entry inh: inactive; HCMV antiviral: inactive; FMDV inh: 28.2µM; VACV mCherry inh: inactive

How did C=CCn1c(SCC#N)nc2ccc(Cl)cc2c1=O do in these assays?
Vaccinia Venus: inactive; VACV mCherry inh: inactive

What do the screens show for `O=C(CSCc1ccc(F)cc1)N1CCN(c2ccc(F)cc2)CC1`?
Lassa entry inh: inactive; MARV entry inh: inactive; HCMV antiviral: inactive; FMDV inh: inconclusive

What do the screens show for `CCOC(=O)c1nnc(-c2ccccc2)nc1Sc1ccccc1Cl`?
Vaccinia Venus: inactive; Lassa entry inh: inactive; MARV entry inh: inconclusive; HCMV antiviral: inactive; FMDV inh: 25µM

What do the screens show for `O=C(CN(Cc1ccccc1)S(=O)(=O)c1ccc(Br)cc1)NCC1CCCO1` (stereo not given)?
Vaccinia Venus: inactive; Lassa entry inh: inactive; MARV entry inh: inactive; HCMV antiviral: inactive; FMDV inh: inactive; VACV mCherry inh: inactive

What do the screens show for `Cc1[nH]n(-c2ccccc2)c(=O)c1C=Nc1cccc2cccnc12`?
Vaccinia Venus: inconclusive; Lassa entry inh: inconclusive; MARV entry inh: 8.9µM; HCMV antiviral: -63; FMDV inh: inactive; VACV mCherry inh: 13µM

Results for COc1ccc2c3c([nH]c2c1)[C@H](CO)N(C(=O)c1cccnc1)CC31CN(C(=O)c2cccnc2)C1 ?
HCMV antiviral: inactive

How did COc1ccc(OC)c(-c2cc(Cl)c3c(c2)CC(CNC(=O)/C=C/c2ccccn2)O3)c1 (stereo not given) do in these assays?
Vaccinia Venus: inactive; FMDV inh: inactive; VACV mCherry inh: inactive

How did CC(C)(C)n1nnnc1C(c1cccs1)N1CCN(c2ccccc2)CC1 (stereo not given) do in these assays?
Vaccinia Venus: inactive; Lassa entry inh: inconclusive; MARV entry inh: inactive; HCMV antiviral: inactive; FMDV inh: inactive; VACV mCherry inh: inactive

How did O=C(NN=Cc1cc([N+](=O)[O-])ccc1O)c1cccc2ccccc12 do in these assays?
Vaccinia Venus: inconclusive; Lassa entry inh: 7.08µM; MARV entry inh: 10µM; HCMV antiviral: inactive; FMDV inh: inactive; VACV mCherry inh: inconclusive

What do the screens show for `Cc1sc2ncnc(SCC(=O)N3c4ccccc4Sc4ccc(Cl)cc43)c2c1C`?
Vaccinia Venus: inactive; Lassa entry inh: inactive; MARV entry inh: inconclusive; HCMV antiviral: inactive; FMDV inh: inactive; VACV mCherry inh: inactive

Results for CN1C(=O)C2(c3ccccc31)N(C)CC(c1ccccc1)C21SC(=S)N(Cc2ccco2)C1=O (stereo not given) ?
Vaccinia Venus: inactive; Lassa entry inh: inconclusive; MARV entry inh: inconclusive; HCMV antiviral: -62; FMDV inh: inactive; VACV mCherry inh: inactive

Results for O=C(Nc1ccc(F)cc1)Nc1ccc(N2CCCC2)c(S(=O)(=O)Nc2ccccc2Cl)c1 ?
Vaccinia Venus: 11µM; Lassa entry inh: 7.3µM; MARV entry inh: 7.9µM; HCMV antiviral: -100; FMDV inh: inactive; VACV mCherry inh: 11µM

Results for O=C1[C@H]2[C@H]3[C@H](O)[C@H](O)C/C(=N/OCc4ccccc4)[C@@H]3CC[C@@H]2C(=O)N1C[C@@H]1CCCO1 ?
MARV entry inh: inactive

How did Cc1cc(C(=O)COC(=O)C2=COCCO2)c(C)n1-c1ccccc1 do in these assays?
Vaccinia Venus: inactive; Lassa entry inh: 2.24µM; MARV entry inh: 5.62µM; HCMV antiviral: inconclusive; FMDV inh: inconclusive; VACV mCherry inh: inactive

How did Cc1nn(Cc2ccccc2)c(C)c1C=C1C(=O)NC(=S)NC1=O do in these assays?
Vaccinia Venus: inactive; Lassa entry inh: inactive; MARV entry inh: inactive; HCMV antiviral: inactive; FMDV inh: 14µM; VACV mCherry inh: inactive

How did OC(c1ccc2c(c1)CN(Cc1cccn1-c1ncccn1)CCO2)C1CCCCC1 (stereo not given) do in these assays?
Vaccinia Venus: inactive; FMDV inh: inactive; VACV mCherry inh: inactive

How did CCOC(=O)c1sc(NC(=O)Nc2cccc(Cl)c2)cc1C do in these assays?
Vaccinia Venus: inconclusive; Lassa entry inh: inconclusive; MARV entry inh: inconclusive; HCMV antiviral: -95; FMDV inh: inactive; VACV mCherry inh: inconclusive

What do the screens show for `CC(C)N(C(=O)[C@H]1C[C@H](CC(=O)NCCCN(C)C)C(=O)N2CCc3c([nH]c4ccc(Cl)cc34)[C@]12C)C(C)C`?
Vaccinia Venus: inactive; HCMV antiviral: inactive; FMDV inh: inactive; VACV mCherry inh: inactive

Results for CCCOc1ccc(-c2nnc(-c3ccco3)o2)cc1 ?
Lassa entry inh: 8.2µM; MARV entry inh: inconclusive; HCMV antiviral: inactive; FMDV inh: inconclusive

What do the screens show for `CC[C@H](C)N(C)C(=O)c1cc2ccccc2c(-c2ccccc2Cl)n1`?
MARV entry inh: inconclusive; FMDV inh: inactive

Results for CC(CNC(=O)CCCn1c(=O)c2cccn2c2cccnc21)c1ccccc1 (stereo not given) ?
Vaccinia Venus: inactive; Lassa entry inh: inactive; HCMV antiviral: -69!; FMDV inh: inactive; VACV mCherry inh: inactive

What do the screens show for `COc1ccccc1CC(=O)N1CCN(c2cccc(C(F)(F)F)c2)CC1`?
Vaccinia Venus: inactive; Lassa entry inh: inconclusive; MARV entry inh: inconclusive; HCMV antiviral: -69.5; VACV mCherry inh: inconclusive

How did O=C(CCCN1C(=O)c2cccc3cccc(c23)C1=O)N1CCN(c2ncccn2)CC1 do in these assays?
HCMV antiviral: -66; FMDV inh: inactive

How did Cc1c(C(=O)c2ccccc2)c2ccccn2c1CCc1ccccn1 do in these assays?
Vaccinia Venus: inactive; Lassa entry inh: inconclusive; MARV entry inh: inconclusive; HCMV antiviral: inactive; FMDV inh: inactive; VACV mCherry inh: inactive

How did O=C1N(Cc2ccccc2C(F)(F)F)c2ccccc2[C@@]12O[C@H](COc1ccccc1)CC1=C2CCC1 do in these assays?
MARV entry inh: inactive

How did Cc1cc(Cl)c(S(=O)(=O)NC(C(=O)O)C(C)C)cc1OCC(=O)NC1CCCCC1 (stereo not given) do in these assays?
Lassa entry inh: inactive; MARV entry inh: inactive; HCMV antiviral: inactive; FMDV inh: inactive

What do the screens show for `COc1cc2ncnc(NCc3ccc(C)cc3)c2cc1OC`?
Vaccinia Venus: inactive; Lassa entry inh: inactive; MARV entry inh: inconclusive; HCMV antiviral: inactive; FMDV inh: inactive; VACV mCherry inh: inactive

Results for COc1ccc(N2CCN(CC(=O)Nc3ncc(C)s3)CC2)cc1 ?
HCMV antiviral: inactive; FMDV inh: inactive

How did O=c1c2c3c(sc2ncn1/N=C/c1ccc([N+](=O)[O-])o1)CCCC3 do in these assays?
Vaccinia Venus: inactive; Lassa entry inh: inconclusive; MARV entry inh: inactive; HCMV antiviral: inactive; FMDV inh: 28µM

Results for CCOC(=O)N1CCN(Cc2ccc3c(c2)CN(C(=O)c2noc4c2CCCC4)CCO3)CC1 ?
Vaccinia Venus: inactive; FMDV inh: inconclusive; VACV mCherry inh: inactive

How did COc1cc(C(=O)NC(=S)N(CCc2ccccc2)CCc2ccccc2)cc(OC)c1OC do in these assays?
Vaccinia Venus: inactive; Lassa entry inh: inconclusive; MARV entry inh: 3.2µM; HCMV antiviral: inactive; FMDV inh: inactive; VACV mCherry inh: inactive

Results for COc1ccc(-c2nc(CSCC(=O)N3CCN(c4ccc(F)cc4)CC3)c(C)o2)cc1 ?
Vaccinia Venus: inconclusive; Lassa entry inh: inactive; MARV entry inh: inconclusive; HCMV antiviral: -90; FMDV inh: 13µM; VACV mCherry inh: inconclusive
